Experimental data from PubChem BioAssay AID624330 (Southern Research Specialized Biocontainment Screening …, 2012).
Hit rate of the full screen: of about 340,000 compounds, about 2,100 (0.62%) were called active.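 The calls were made as follows: active = first-screen hits whose inhibition reached a set limit at any dose in the follow-up dose series; inconclusive = inhibition above the set first-screen limit but never retested; inactive = the rest.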 The list is a sample of the results. Entries with a potency or affinity are not part of this list.

What follows are compounds tested against Rac GTPase-activating protein 1 (Homo sapiens) (UniProt Q9H0H5) (assay: MgcRacGAP GTPase-activating activity inhibitors, confirmation, biochemical, ADP Hunter fluorescence, primary and confirmatory (AID 624330;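 also: fluorescence reports GDP produced by GAP-driven GTP hydrolysis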)). Details: MgcRacGAP-stimulated Rac1 GTP hydrolysis, at 30 µM, hits give high values, GST-tagged Rac1 F28L mutant substrate.
Chain of Rac GTPase-activating protein 1 (Homo sapiens) (Q9H0H5 whole entry, looked up): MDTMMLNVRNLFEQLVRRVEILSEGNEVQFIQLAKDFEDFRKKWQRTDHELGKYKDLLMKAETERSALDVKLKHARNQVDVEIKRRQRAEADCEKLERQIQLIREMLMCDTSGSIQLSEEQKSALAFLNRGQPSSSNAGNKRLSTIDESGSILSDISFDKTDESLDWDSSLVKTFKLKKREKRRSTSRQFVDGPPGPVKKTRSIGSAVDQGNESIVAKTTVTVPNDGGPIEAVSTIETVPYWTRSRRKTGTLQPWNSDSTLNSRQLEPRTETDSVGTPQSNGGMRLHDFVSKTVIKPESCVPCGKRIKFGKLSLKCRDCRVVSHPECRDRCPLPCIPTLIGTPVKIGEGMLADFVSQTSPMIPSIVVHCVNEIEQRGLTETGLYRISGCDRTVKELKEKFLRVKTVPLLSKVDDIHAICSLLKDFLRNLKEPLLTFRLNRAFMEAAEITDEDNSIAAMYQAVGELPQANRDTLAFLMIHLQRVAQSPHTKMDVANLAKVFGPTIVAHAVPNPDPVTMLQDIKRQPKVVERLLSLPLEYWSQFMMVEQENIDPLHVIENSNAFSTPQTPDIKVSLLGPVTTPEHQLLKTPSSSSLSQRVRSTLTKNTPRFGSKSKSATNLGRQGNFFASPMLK

inhibition, inactive:
O=C(c1ccco1)N1CCc2ccccc21 3.81%, COCC(C)n1c(C)cc(C(=O)CSc2ncccn2)c1C (stereo not drawn) 8%, CN(CC1COc2ccccc2O1)C(=O)Cn1cc(C(F)(F)F)ccc1=O (stereo not drawn) 0.56%, CCN(CC)C(=O)C1CCN(Cc2ccc(OCc3ccccc3)cc2)CC1 15.5%, NC(=O)C1CCN(Cc2ccc(OCc3ccccc3)cc2)CC1 21.3%, CCN(CC)C(=O)C1CCN(Cc2cccc(OCc3ccccc3)c2)CC1 19.6%, CCCCN(C)C(=O)C1CCN(Cc2cccnc2)CC1 27.6%, NC(=O)C1CCN(Cc2cccc(OCc3ccccc3)c2)CC1 21.4%, CCCCN(C)C(=O)C1CCN(CCCc2ccccc2)CC1 21.2%, CCc1c(O)nc(SCC(=O)N2CCOCC2)n(-c2ccccc2)c1=O 9.22%, Cc1cc(NC(=O)COC(=O)CNC(=O)c2cccs2)c([N+](=O)[O-])cc1C 10.5%, O=C1OC(c2ccc(F)cc2)=N/C1=C\c1ccc(Br)o1 12.2%, NC(=O)CC(NC(=O)c1ccccc1)c1ccc(N2CCN(c3ccccn3)CC2)c([N+](=O)[O-])c1 (stereo not drawn) 6.77%, CC(C)CCNC(=O)CCCCn1c(=O)[nH]c2ccsc2c1=O 1.12%, CCn1cc(C(=O)NC2CCCCC2)c(=O)c2ccc(C)nc21 6.08%, CCOc1ccccc1OCCCCOc1ccccc1F 8.35%, CCOc1ccccc1C(=O)N[C@H](C(=O)NNC(=O)c1cccs1)C(C)C 2.5%, Cc1ccc(C)c(SCC(=O)NC(=O)NCc2ccccc2)c1 6.96%, Cc1ccc(NC(=O)N2CCCC2C(=O)Nc2ccc(-n3cnnn3)c(C)c2)cc1 (stereo not drawn) -9.47%, CS(=O)(=O)N1CCN(C(=O)NC23CC4CC(CC(C4)C2)C3)CC1 -2.26%, CN1CCCN(C2C3CC4CC(C3)CC2C4)CC1 (stereo not drawn) 14.8%, C/C(=N/OCC(=O)Nc1ccc(C)cc1C)c1cccs1 17%, Nc1c([N+](=O)[O-])c(=O)oc2ccccc12 3.99%, O=c1cc(-c2ccccc2[N+](=O)[O-])oc2ccccc12 4.61%, CN(C)S(=O)(=O)c1cccc(C(=O)c2nccn2C)c1 2.41%, Cc1ccc(C(=O)Nc2ncc(C)s2)s1 3.92%, Cc1ccsc1C=Nc1ccc(O)cc1 18.4%, Cc1ccc(-c2nc(C=Nc3ccc(O)cc3)c(O)o2)cc1 19%, COc1ccccc1NS(=O)(=O)c1cc(NC(=O)c2ccc(Cl)nc2)ccc1N1CCCC1 9.85%, CCn1nc(C)c(NC(=O)CSc2nnc(-c3ccco3)n2C)c1C 5.76%, Cc1nn(CCCC(=O)Nc2cnn(Cc3ccc(F)cc3)c2)c(C)c1[N+](=O)[O-] -3.65%, O=C(c1cccc(N2CCNC2=O)c1)N1CCCC(Nc2cccc(F)c2)C1 (stereo not drawn) -0.6%, COc1cccc(C(=O)N2CCCC(Nc3ccc(C)c(C)c3)C2)c1 (stereo not drawn) 16.7%, Cc1ccc(NC2CCCN(C(=O)c3ccc(C)c(N4CCNC4=O)c3)C2)cc1C (stereo not drawn) 15.1%, CC(C)c1ccc(NC2CCCN(C(=O)c3cccc(N4CCNC4=O)c3)C2)cc1 (stereo not drawn) 9.26%, COc1cc(OC)cc(C(=O)N2CCCC(Nc3ccc(F)cc3)C2)c1 (stereo not drawn) 3.07%, Cc1ccc(C(=O)N2CCCC(Nc3cccc(F)c3)C2)cc1N1CCNC1=O (stereo not drawn) 7.34%, CC(C)CNc1nc(N)c([N+](=O)[O-])c(NC2CCCCC2)n1 9.84%, CCc1nn2c(=O)cc(CSCC(=O)Nc3ccccc3Cl)nc2s1 10.2%, Cc1ccc(CN2CCN(Cc3ccc(OC(C)C)cc3)CC2CCO)o1 (stereo not drawn) 8.44%, Cc1cccnc1NC(=O)CCCNC(=O)c1ccc(Cl)cc1 5.51%, Oc1cccc(CCc2ccccn2)c1 -0.46%, Nc1ccc(CCc2ccccn2)cc1 -1.15%, COc1ccc(OCC(=O)OCC(=O)NCc2ccco2)cc1 5.26%, COCCNC(=O)COc1ccc(Oc2ccccc2)cc1 8.68%, O=C(COC(=O)COc1ccccc1)NCc1ccco1 5.42%, O=C(COc1ccc(Cl)cc1)OCC(=O)N1CCCC1 8.63%, COCCNC(=O)COc1cccc(Oc2ccccc2)c1 12.7%, O=C(COc1ccc(Cl)cc1)OCC(=O)N1CCCCCC1 11.4%, Cc1ccc(CNC(=O)C2CCC(CNS(=O)(=O)c3cccs3)CC2)cc1 (stereo not drawn) 5.1%, Cc1cccc(NC(=O)CNC(=O)c2ccc(-n3cncn3)c([N+](=O)[O-])c2)c1C 0.04%, Cc1cc(OC(C)C(=O)NCc2cccnc2)c2c(C)cc(=O)oc2c1 (stereo not drawn) 3.28%, CC(NS(=O)(=O)c1ccc2c(c1)C(C)(C)C(=O)N2C)c1ccccc1 (stereo not drawn) 3.16%, N/C(=N\c1nc2c(c(=O)[nH]1)CCC2)Nc1ccccc1C(F)(F)F -0.36%, Cn1c(=O)[nH]c(=O)c2c1nc(Br)n2Cc1ccc(Cl)cc1 8.01%, CSc1nc2c(c(=O)[nH]c(=O)n2C)n1Cc1ccc(Cl)cc1 11.4%, O=C(O)CCC(=O)Nc1cccc(-c2nc3ccccc3o2)c1 -9.77%, CCN(CC)S(=O)(=O)c1ccc2c(c1)c(=O)c(C(=O)N1CCN(c3ccccc3)CC1)cn2C 1.44%, CCN(CC)CCN1c2ccccc2Sc2ccc3ccccc3c21 10.6%, CN(C)CCCN1c2ccccc2Sc2ccc3ccccc3c21 15.1%, COc1cc(C(C)=O)ccc1OCC(O)CNCC1(N2CCCCC2)CCCCC1 (stereo not drawn) 27.1%, OC(CNCC1(N2CCCCC2)CCCCC1)COc1ccc(Cl)cc1Cl (stereo not drawn) 17.6%, O=C(NCC1CCCO1)c1cc(C(=O)C2CCCCC2)c[nH]1 (stereo not drawn) 4.74%, CCCCCOC(=O)CSc1nc2c(c(=O)[nH]c(=O)n2C)n1Cc1ccc(Cl)cc1 1.35%, O=C(CSc1ccc(-c2ccco2)nn1)Nc1ccc(F)cc1F 9.4%, COc1ccc(/C=C/C(=O)CCC(=O)O)cc1 2.46%, Cc1ccc(N2CC3=C(C2=O)C(c2ccccc2)NC(=O)N3C)cc1 (stereo not drawn) 6.8%, CN1C(=O)NC(c2ccc(O)cc2)C2=C1CN(c1ccccc1)C2=O (stereo not drawn) 10.4%, CSc1ccccc1NC(=S)Nc1cc(C)cc(C)c1 9.21%, COc1ccc(S(=O)(=O)N2CCOCC2)cc1NC(=O)Cc1ccccc1Cl 5.39%, CCN(CC)c1ccc(CNc2ccc(Br)cn2)cc1 4.81%, CCN(CC)c1ccc(NC(=O)c2cncc(Br)c2)cc1 30.6%, CCc1ccc(C(=O)OCC(=O)Nc2cccc(S(=O)(=O)NC3=NCCCCC3)c2)cc1 5.3%, O=S(=O)(Nc1nc2c(s1)CCCC2)c1ccc2ccccc2c1 8.29%, O=S(=O)(NC1=NCCCCC1)c1ccc2ccccc2c1 2.56%, Nc1nc2cc(S(=O)(=O)NC3=NCCCCC3)ccc2s1 38.9%, Cc1ccc(-c2cc(C(=O)N3CCCC3)c3ccccc3n2)s1 3.87%, CCCCn1c(N)c(N(CCOC)C(=O)CSc2ccc([N+](=O)[O-])cc2)c(=O)[nH]c1=O 9.47%, CC1CC1C(=O)OCC(=O)NNC(=O)c1ccc([N+](=O)[O-])cc1 (stereo not drawn) 2.78%, Cc1ccc(-c2cc(C(=O)N/N=C/c3c(C)nn(-c4ccccc4)c3C)n[nH]2)s1 3.04%, CC(C)NC(=O)N(C)C[C@H]1Oc2ccc(NS(=O)(=O)c3cn(C)cn3)cc2C(=O)N([C@H](C)CO)C[C@@H]1C 12.3%, Cc1cc(Br)ccc1NCc1ccccn1 23.4%, O=C(CN1CCN(S(=O)(=O)c2ccc(Br)cc2)CC1)Nc1ccc(F)cc1F 7.71%, CC1(C)CC(=S)Nc2ccccc2S1 2.74%, CC1(C)CNc2cc([N+](=O)[O-])ccc2S1 9.53%, CSc1ncccc1C(=O)NC1CCCc2c1cnn2-c1ccc(C)c(C)c1 (stereo not drawn) 3.32%, CCOc1cc(C=NN2CCCCCC2)ccc1O 30.4%, CCOc1cc(/C=N/n2cnnc2)cc(Br)c1O 14.1%, CCOc1cc(/C=N/n2c(C)nc3sc(C)c(C)c3c2=O)ccc1O 10%, CCOc1cc(/C=N/N=C/c2ccc(O)c(OCC)c2)ccc1O 9.66%, CN(C)c1nc(C(=O)O)nc(N2CCOCC2)n1 7.25%, CN(C(=O)c1ccc(NC(=O)Cc2ccc(NC(=O)C3CCCN(C(=O)C4CCCCC4)C3)cc2)cc1)C1CCCC1 (stereo not drawn) 9%, O=C(Nc1cccc(NS(=O)(=O)c2ccc(S(=O)(=O)NC3CC3)cc2)c1)c1ccccn1 11.8%, NC(=O)CSc1nnc(NC(=O)c2cccc(S(=O)(=O)N3CCCCC3)c2)s1 7.47%, Cc1c(Cl)cccc1NC(=S)NC1CCCC1 8.99%, CN(C(=O)c1ccco1)c1nc(-c2ccccc2)cs1 8.31%, Nc1nc(-c2cccs2)cs1 18.1%, c1csc(-c2csc(-c3cccs3)n2)c1 7.41%, CN(c1nc(-c2ccccc2)cs1)C1CCS(=O)(=O)C1 (stereo not drawn) 8.88%, c1ccc(-c2nc(-c3cccnc3)cs2)cc1 7.12%, Oc1ccc(Nc2nc(-c3cccs3)cs2)cc1 19.4%, CN(C(=O)c1cccnc1)c1nc(-c2ccccc2)cs1 0.25%, Cc1cc(O)ccc1Nc1nc(-c2cccnc2)cs1 28.4%
